According to PubChem BioAssay (NCI):
Compounds without any hit were thinned out: in the full panel of roughly 83,000, 20% have a hit.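 Assay: single dose, 48 h. Readout: percent growth (0 = no net growth; negative = cell death). Active: <10.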 Unmarked numbers belong to inactive results. Active and inactive are the calls of the source.

Assays:
Test in all cases: NCI-60 one-dose screen, 48 h (100 = growth as untreated, 0 = no growth, -100 = all killed)
Settings in all cases: 10 µM unless noted
DU-145 prostate = tested on: DU-145 prostate
K-562 leukemia = tested on: K-562 leukemia
MALME-3M melanoma = tested on: MALME-3M melanoma
MDA-MB-231 breast = tested on: MDA-MB-231 breast
RXF 393 renal = tested on: RXF 393 renal
SF-268 CNS = tested on: SF-268 CNS
SF-295 CNS = tested on: SF-295 CNS
SF-539 CNS = tested on: SF-539 CNS
UACC-257 melanoma = tested on: UACC-257 melanoma
M14 melanoma = tested on: M14 melanoma
HCT-15 colon = tested on: HCT-15 colon
HT29 colon = tested on: HT29 colon
SNB-75 CNS = tested on: SNB-75 CNS
SNB-19 CNS = tested on: SNB-19 CNS
U251 CNS = tested on: U251 CNS
PC-3 prostate = tested on: PC-3 prostate
SK-MEL-5 melanoma = tested on: SK-MEL-5 melanoma
UACC-62 melanoma = tested on: UACC-62 melanoma
LOX IMVI melanoma = tested on: LOX IMVI melanoma
SK-MEL-28 melanoma = tested on: SK-MEL-28 melanoma

Row | Structure (SMILES) | growth (DU-145 prostate) | growth (K-562 leukemia) | growth (MALME-3M melanoma) | growth (MDA-MB-231 breast) | growth (RXF 393 renal) | growth (SF-268 CNS) | growth (SF-295 CNS) | growth (SF-539 CNS) | growth (UACC-257 melanoma) | growth (M14 melanoma) | growth (HCT-15 colon) | growth (HT29 colon) | growth (SNB-75 CNS) | growth (SNB-19 CNS) | growth (U251 CNS) | growth (PC-3 prostate) | growth (SK-MEL-5 melanoma) | growth (UACC-62 melanoma) | growth (LOX IMVI melanoma) | growth (SK-MEL-28 melanoma)
1 | C=C(C)[C@@H]1CCC=C2CC[C@]3(C)[C@H](CC[C@@H]4[C@@]5(C)CCCNC(C)(C)[C@@H]5CC[C@]43C)[C@H]21 | 18.6% | -0.754% (active) | 38% | -6.11% (active) | 47.6% | 93.1% | 72.5% | 84.8% | 83% | 34.6% | -17.7% (active) | 3.02% (active) | 100% | 15.3% | -73% (active) | 38.2% | 81.9% | 87.7% | -43.4% (active) | 96.7%
2 | COc1ccc(Cc2nc(C#N)c(N3CCN(c4ccc(F)cc4)CC3)o2)cc1 | 100% | 75.3% | 104% | 98.4% | 76% | 90.5% | 95.5% | 98.2% | 112% | 90% | 76% | 79.8% | 65.2% | 99.1% | 103% | 85.9% | 100% | 76.1% | 96.1% | 97.9%
3 | C=C1C(=O)O[C@H]2[C@H]1CC/C(COC(=O)c1cccnc1N)=C\CC[C@@]1(C)O[C@@H]21 | 14% | 10.1% | -3.98% (active) | -9.35% (active) | -2.17% (active) | 23.9% | 34.5% | 12.6% | 57.8% | 10.2% | 0.999% (active) | -10.4% (active) | 66% | 25.7% | 28.8% | 24.8% | 15.3% | 33% | 7.48% (active) | 19.6%
4 | O=C(C[n+]1cccc2cc(Cl)ccc21)c1ccc2c(c1)CCCC2 | 10.5% | 10.6% | -30.9% (active) | 5.63% (active) | 62% | 27.6% | 47.2% | -10.9% (active) | 5.48% (active) | 32.6% | 95.5% | 5.56% (active) | 19.8% | 23.2% | -28.9% (active) | 16.1% | -29% (active) | 17.3% | 11.9% | 19.8%
5 | COC(=O)/C=C1\SC(=Nc2ccc(F)cc2)N(CCc2c[nH]c3ccccc23)C1=O | 102% | 88% | 99.9% | 96.9% | 110% | 104% | 97.7% | 109% | 72.4% | 102% | 98.3% | 66.3% | 108% | 103% | 98.2% | 87.9% | 99.5% | 82.6% | 90% | 112%
6 | CC(/C=C/c1ccccc1)=N/NC(=O)c1ccncc1 | 112% | 100% | 89.5% | 105% | 113% | 102% | 109% | 105% | 89.8% | 101% | 100% | 108% | 97.7% | 102% | 98.3% | 92.5% | 100% | 94.1% | 99.5% | 118%
7 | CCOC(=O)NCCc1nc2c([nH]1)c(=O)n(C)c(=O)n2C | 107% | 119% | 99.2% | 105% | 113% | 98.5% | 103% | 105% | 113% | 88.8% | 97.6% | 98.5% | 91% | 107% | 108% | 91% | 102% | 100% | 94.9% | 102%
8 | COc1ccc2[nH]c3nc4cnccc4cc3c2c1 | 101% | 111% | 108% | 109% | 123% | 106% | 114% | 102% | 122% | 102% | 97.9% | 99.7% | 97.5% | 105% | 98.9% | 104% | 108% | 117% | 105% | 114%
